Source: PubChem BioAssay
Compounds with a hit are over-represented: about 10% of the library has one in this group of screens.
GPT2 inhibitor: Primary qHTS assay for inhibitors of Glutamate pyruvate transaminase 2 (GPT2) | hit rate 0.25% among 100,000 | Potency, µM (titrated, usually from 57.7 µM), for inactives: at the top dose activity change, negative = inhibition, usual class: inhibitors | Recombinant GPT2, coupled pyruvate oxidase/HRP Amplex Red fluorescence; note: nearly all actives have a fitted effect of over 60% in size
Target sequence (Q8TD30 whole entry, looked up): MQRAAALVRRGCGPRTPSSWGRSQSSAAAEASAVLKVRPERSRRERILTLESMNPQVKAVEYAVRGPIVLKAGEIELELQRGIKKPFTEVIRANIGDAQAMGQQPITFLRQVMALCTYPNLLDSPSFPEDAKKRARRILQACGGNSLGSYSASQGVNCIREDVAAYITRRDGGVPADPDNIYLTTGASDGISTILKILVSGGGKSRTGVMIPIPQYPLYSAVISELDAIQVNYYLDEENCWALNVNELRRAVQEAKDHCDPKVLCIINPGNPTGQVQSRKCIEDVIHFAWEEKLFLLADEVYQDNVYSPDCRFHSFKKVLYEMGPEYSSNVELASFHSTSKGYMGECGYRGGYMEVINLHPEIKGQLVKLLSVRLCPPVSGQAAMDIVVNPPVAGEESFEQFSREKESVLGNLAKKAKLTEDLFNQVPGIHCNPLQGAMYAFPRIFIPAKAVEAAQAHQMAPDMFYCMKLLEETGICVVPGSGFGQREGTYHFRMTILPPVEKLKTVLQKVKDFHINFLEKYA
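Fluorescence of coupled pyruvate oxidase/HRP/Amplex Red system (50uM Amplex, 30 min, dark) reports pyruvate formed by GPT2. Enzyme reaction: 10ng/uL GPT2, 2mM L-alanine, 250uM a-KG, 30 min room temperature, pH 7.5; 50uM AOA control.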
NIH3T3 tox: Cytotoxic Profiling in NIH 3T3 Cell Line of Diverse Libraries Using Quantitative High-Throughput Screening | NIH 3T3 viability, CellTiter-Glo ATP luminescence, 48-72 h | Potency, µM (top dose mostly 96.7 µM), for inactives: at the highest dose activity change, negative = cytotoxicity, most hits filed as inhibitors | hit rate 4.3% among 94,000 | AID 1345082, 2018; note: nearly all actives have a fitted effect of over 55% in size
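NIH 3T3 cells at 400 cells/well received 23 nL of compound by pintool and were incubated 48 or 72 h at 37 °C. Viability was read as ATP-coupled CellTiter-Glo luminescence.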
HEK cytotox: Cytotoxic Profiling in HEK 293 Cell Line of Diverse Libraries Using Quantitative High-Throughput Screening. hit rate 6.6% among 94,000. HEK 293 viability, ATP luminescence (CellTiter-Glo), 48-72 h. Potency, µM (series often up to 115 µM), without a hit: at the top dose activity change, negative = cytotoxicity, actives largely listed as inhibitors; note: nearly all actives have a fitted effect of over 60% in size
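Viability of HEK 293 cells, plated at 250 cells/well, was judged by cellular ATP after compound treatment for 48 or 72 hr. Luminescence was imaged 10 min after CellTiter-Glo addition at room temperature.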
Luciferase inh: Firefly luciferase inhibition profiling of diverse chemical library using quantitative high-throughput screening | purified P. pyralis luciferase, luminescence, biochemical | Potency, µM (highest dose often 115 µM), hits mostly inhibitors | AID 1347043, 2019 | hit rate 2.5% among 76,000 | Luciferin 4-monooxygenase (Photinus pyralis), P08659; note: nearly all actives have a fitted effect of over 65% in size
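Purified P. pyralis luciferase (10nM final) in 50mM Tris acetate pH 7.5, 10mM Mg acetate, 0.01% Tween-20, 0.05% BSA with 10uM D-luciferin and 10uM ATP. Compounds titrated qHTS. Luminescence imaged on CCD.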
NPR1 antag: Natriuretic polypeptide receptor (hNpr1) antagonism - Primary qHTS | HEK293 hNpr1 GloSensor cGMP, ANP-stimulated luminescence | AID 1347048, 2019 | Atrial natriuretic peptide receptor 1 (Homo sapiens), P16066 | hit rate 1.6% among 76,000 | Potency, µM (doses to about 46.3 µM), for the others: top-dose activity change, negative = inhibition, most hits filed as inhibitors; calls by dose curve; note: nearly all actives have a fitted effect of over 60% in size
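Compound pre-incubated 30 min at room temperature on GloSensor-loaded HEK293 cells stably carrying hNpr1 and the pGS-40F cGMP biosensor. Stimulation uses hNppA at 0.1 nM final; luminescence is taken at baseline and 20 min post-agonist.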
Active calls of the source: *; i = inactive; ? = inconclusive; / = not tested or not shown; [ ] = remark or other dose. Unless noted, calls come from the whole dose curve; as a rule, active = well fitted curve in the direction sought with a large enough effect; inconclusive = small, poorly fitted or top-dose-only effect, or another doubt; inactive = no such curve, though single readings can be large; an effect the other way counts as inactive or inconclusive. % is set by controls: 0 for no effect and ±100 for the full control effect; potency is the fitted concentration of half-maximal effect.

SMILES	GPT2 inhibitor	NIH3T3 tox	HEK cytotox	Luciferase inh	NPR1 antag
Cc1ccc(C(=O)N(C)C2CCCc3ccccc32)cc1 (stereo not given)	i	?	79µM*	35µM*	-7%[70.6 µM]
CCCn1cc(-c2ccnc(NCc3c(F)ccc(C)c3F)n2)c(C)n1	-1%	?	50µM*	i	1%
CCCC1CN(Cc2cccs2)C(=O)c2cccnc2O1 (stereo not given)	/	-24%	?	/	/
O=C(C[C@@H]1CCNC[C@@H]1Cc1cc(-c2ccc(F)cc2)on1)NCc1ccccc1	-3%[88.5 µM]	112µM*	100µM*	i	-1%[70.6 µM]
C[S+](=O)([O-])CCn1ncc2cc(OCc3cccc(-c4cncnc4)c3)ccc21	-8%[88.5 µM]	?	?	35µM*	-19%[70.6 µM]
O=C(c1ccccc1)N1CCCC(C(=O)N2CCC(N3CCCC3=O)CC2)C1 (stereo not given)	?	-3%	0%	/	/
Cc1noc(C)c1Cc1ccc(C(=O)N2CCC(C)(c3noc(-c4ccccn4)n3)CC2)o1	i	?	45µM*	i	-30%
COc1ccc(-c2[nH]nc3ncc(C(=O)Nc4ccn(C)n4)nc23)c(C)c1	-1%[88.5 µM]	?	89µM*	i	-1%[70.6 µM]
Cc1nn(-c2ccc(F)cc2)c(C)c1[C@@H]1C=C[C@@H](NCc2ccc(C(C)C)cc2)C1	-4%[88.5 µM]	10µM*	11µM*	i	?
COc1ccc(Nc2ccnc(N3CCCC3C(=O)NCC(F)F)n2)cc1 (stereo not given)	i	-29%	-24%	/	/
Cc1cccc(NC(=O)Cn2c(-c3cnccn3)nc(C)c(C)c2=O)c1	1%	-8%	-1%	i	-15%
O=C(c1ccc2cc[nH]c2c1)N1CCCC(Cc2noc(-c3ccccc3)n2)C1 (stereo not given)	i	20µM*	?	i	1%
CC(=O)Nc1ccc(-c2nnc3n2CCN(C(=O)c2ccccc2Cl)C3)cc1	/	i	-4%	/	/
N#Cc1ccc(C(=O)N2CCC(n3cc(-c4nc(-c5ccccc5)no4)nn3)CC2)cc1	i	?	?	?	0%
Cc1cnc(CC2CCCN(C(=O)NCC(C)C)C2)n1Cc1ccc(F)cc1 (stereo not given)	i	-12%	-13%	i	6%
O=S(=O)(Cc1ccccc1F)N1CCCC(Cc2noc(C3CC3)n2)C1 (stereo not given)	i	-32%	-25%	i	-10%
CC(C)(C)CN1CCOC[C@H]1c1ncc(-c2ccc(C(F)(F)F)cc2)[nH]1	2%[88.5 µM]	79µM*	71µM*	i	?
O=[S+]([O-])(NCC1CN(Cc2ccc3c(c2)CCO3)CC12CN(c1ccccc1)C2)c1ccccc1 (stereo not given)	-6%	?	?	i	-14%
CNC(=O)c1ccc2c(c1)C1(CCN(CC3CC3)C1)CN2Cc1ccccc1 (stereo not given)	1%[88.5 µM]	?	100µM*	i	3%[70.6 µM]
CCCCNC(=O)CCCN1C(=O)COc2ccc(C(C)(C)CC)cc21	-16%	?	45µM*	i	-1%
CN(Cc1ccccc1)C(=O)C1(c2ccc(NC(=O)C3CC3)cc2)CCCCC1	i	?	35µM*	i	-20%
COc1ccccc1-c1nnc([C@H]2CCN(Cc3ccccn3)C2)o1	-10%[88.5 µM]	35µM*	?	i	-5%[70.6 µM]
O=C1Nc2ccccc2CN(Cc2ccc(C(F)(F)F)cc2)C12CCNCC2	5%	22µM*	28µM*	/	/
c1ccc(-c2cc(NCCCOc3cccnc3)n3nccc3n2)cc1	2%	-22%	?	i	-3%
COCCN1CCCCCC(O)c2cc(C(=O)NCc3cc(F)cc(F)c3)ccc21 (stereo not given)	i	?	?	i	-3%
SMILES	GPT2 inhibitor	NIH3T3 tox	HEK cytotox	Luciferase inh	NPR1 antag
CC(C)C(=O)N[C@H]1C[C@@H](Cc2cc(CN3CCOCC3)on2)C1(C)C	-14%[88.5 µM]	-11%[174 µM]	-12%[172 µM]	i	4%[70.6 µM]
O=C1CCN(CC(O)Cc2ccccc2)c2ccsc2CN1Cc1ccccc1 (stereo not given)	/	?	-18%	/	/
CN1CCN(C(=O)c2ccc(-c3ccc(N4CCCCC4)nc3)cc2)CC1	-10%	?	?	22µM*	-2%
CCc1ccc(N2CC(c3noc(-c4nccc5ccccc45)n3)CC2=O)cc1 (stereo not given)	i	?	?	i	1%
c1ccc(-c2nnc3ccc(Nc4ccc(N5CCOCC5)cc4)nn23)nc1	-26%[88.5 µM]	?	63µM*	?	-5%[70.6 µM]
Cc1ccc(-c2ccccc2CN2CCN(C(=O)NC3CCCC3)CC2)cc1Cl	i	20µM*	22µM*	/	/
OCc1cccc(-c2cc3c(cn2)CN(CCc2ccccc2)CCN3)c1	-29%[88.5 µM]	?	?	i	0%[70.6 µM]
CC(=O)Nc1ccccc1-c1nccc2c(=O)cc(N(C)c3ccccc3)oc12	-8%[88.5 µM]	?	-25%[172 µM]	i	-6%[70.6 µM]
COc1ccc(-c2nnc3ccc(N4CCN(C(C)=O)CC4)nn23)nc1	-28%[88.5 µM]	?	-4%[172 µM]	i	-8%[70.6 µM]
Cc1ccccc1N1CCN(C(=O)c2cc3n(n2)CC(c2ccc(Cl)cc2)OC3)CC1 (stereo not given)	-33%	?	?	i	?
Cc1cc(C)cc(-c2ccc(CN3CCCC(NC(=O)C4CC4)C3)cc2)c1 (stereo not given)	i	-15%	-18%	/	/
CCOC(=O)c1ccc(NC2CCCCC2)c(N)c1	3.5µM*	/	/	/	/
COc1ccccc1CN1CC[C@H](c2nnc(Cc3c[nH]c4ccccc34)o2)C1	2%[88.5 µM]	?	89µM*	i	-1%[70.6 µM]
